High-throughput results (PubChem)
This is a sample that favours compounds with a hit; in the whole collection about 0.56% have one here.
PvdQ acylase = P. aeruginosa PvdQ acylase inhibition. purified PvdQ acylase, fluorescence plate reader. actives 0.063% (n = 340,000). AID 488965. inhibition, % at 10 µM; in the data active = inhibition above about 30%, passing the limit was not always enough; inconclusive = no clear call, values can overlap the other calls
N-glyco inh = N-linked glycosylation inhibition; reporter increase, % at 12.5 µM; AID 588692; D54 ERlucT glycosylation luciferase reporter, 24 h; percent of 100 nM tunicamycin response; actives 0.23% (n = 360,000);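 active = mean luciferase reporter signal, scaled so untreated is 0 and the glycosylation-blocking control 100, at or above a set limit in every replicate; inconclusive = mean reaches the limit but not every replicate does; inactive = mean below the limit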;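 also: luciferase carries N-glycosylation sites so blocking glycosylation raises the light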
Vif imaging = HIV Vif inhibition; inhibition, % at 7.49 µM; actives 0.35% (n = 340,000); HEK293T cells, Vif self-association by quenched fluorescence, imaging, 24 h; in the data active = inhibition above about 50%, passing the limit was not always enough; inconclusive = no clear call, values can overlap the other calls; inactive = below about 31%
ERp5 block = blocks human ERp5 reductase activity on insulin; actives 0.05% (n = 350,000); AID 651711; inhibition, % at 9.99 µM; ERp5 insulin aggregation, absorbance 650 nm, 90 min;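 active = mean replicate inhibition above about 25%, with every replicate also reaching it, limit read from the data, passing the limit was not always enough; inconclusive = only one of those two criteria met; inactive = neither criterion met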
Target sequence (Q15084 whole entry, looked up): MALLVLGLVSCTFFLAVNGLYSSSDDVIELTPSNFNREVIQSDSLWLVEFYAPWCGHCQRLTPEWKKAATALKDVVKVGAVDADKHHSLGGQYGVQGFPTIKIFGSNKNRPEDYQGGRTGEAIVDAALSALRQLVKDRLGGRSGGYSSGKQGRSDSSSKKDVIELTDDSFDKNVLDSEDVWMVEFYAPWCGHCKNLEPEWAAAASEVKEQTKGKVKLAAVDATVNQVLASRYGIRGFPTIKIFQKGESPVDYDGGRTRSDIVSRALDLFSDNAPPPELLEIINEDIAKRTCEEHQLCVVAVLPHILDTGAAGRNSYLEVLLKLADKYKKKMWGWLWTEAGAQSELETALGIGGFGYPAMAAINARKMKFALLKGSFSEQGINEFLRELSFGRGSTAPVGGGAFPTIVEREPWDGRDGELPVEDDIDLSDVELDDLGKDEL
PDI inh = PDI (human) enzyme inhibition; P07237; PDI insulin aggregation turbidity, A650, 90 min; inhibition, % at 10 µM; actives 0.052% (n = 350,000); AID 588391;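 active = mean inhibition across replicates of 30% or more, whatever share of single replicates reach that level; inconclusive = mean inhibition below 30% while every single replicate reaches 30%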
Hits are given with their value.

Results for CCOC(=O)C1(C)CCCN1C(=O)c1ccc(C)cc1 (stereo not drawn) ?
N-glyco inh: inactive; Vif imaging: inactive; ERp5 block: inactive; PDI inh: inactive

Results for O=c1c(OC2OC(CO)C(O)C(O)C2OC2OC(CO)C(O)C(O)C2O)c(-c2ccc(O)cc2)oc2cc(O)cc(O)c12 (stereo not drawn) ?
PvdQ acylase: inactive; N-glyco inh: inactive; Vif imaging: inactive; ERp5 block: inactive

How did Cc1nnc2ccc(-c3ccc(NS(=O)(=O)c4ccccc4[N+](=O)[O-])cc3)nn12 do in these assays?
PvdQ acylase: inactive; N-glyco inh: inactive; Vif imaging: 76.0; ERp5 block: inactive; PDI inh: inactive

How did CC(Nc1nc(-c2cccnc2)nc2ccccc12)c1ccccc1 (stereo not drawn) do in these assays?
N-glyco inh: 37.5; Vif imaging: inactive; ERp5 block: inactive; PDI inh: inactive

What do the screens show for `Cc1ccc(C(=O)N/C(=C\c2cccs2)C(=O)NCCc2c[nH]c3ccccc23)cc1`?
PvdQ acylase: inactive; N-glyco inh: 42; Vif imaging: inactive; PDI inh: inactive

What do the screens show for `CCc1nnc2n1N=C(c1ccc(OC)cc1)CS2`?
PvdQ acylase: inactive; N-glyco inh: 37; Vif imaging: inactive; PDI inh: inactive

How did O=S(=O)(O)c1ccc(O)c2cc(Nc3ccccc3)ccc12 do in these assays?
PvdQ acylase: inactive; N-glyco inh: inactive; Vif imaging: inactive; ERp5 block: inactive; PDI inh: inactive

Results for CCOc1ccc(NC(N)=O)cc1 ?
PvdQ acylase: inactive; N-glyco inh: inactive; Vif imaging: 64.8; ERp5 block: inactive; PDI inh: inactive

Results for CCCSc1ccc2nc(NC(=O)OC)[nH]c2c1 ?
PvdQ acylase: inactive; N-glyco inh: inactive; Vif imaging: 159.7; ERp5 block: inactive; PDI inh: inactive

What do the screens show for `CC(C)C1Nc2ccc(C(=O)NCCCN3CCOCC3)cc2NC1=O` (stereo not drawn)?
PvdQ acylase: inactive; N-glyco inh: inactive; Vif imaging: 54.6; PDI inh: inactive

Results for O=C(C[C@@H]1C[C@H]2c3cc(NC(=O)CC4CC4)ccc3O[C@H]2[C@@H](CO)O1)NCc1ccc(-c2ccccc2)cc1 ?
ERp5 block: 59.4

What do the screens show for `COc1cc(OC)c(C(=O)/C=C/c2ccc(OCc3ccccc3)c(OC)c2)c(OC)c1`?
PvdQ acylase: inactive; N-glyco inh: inactive; Vif imaging: inactive; ERp5 block: inactive; PDI inh: inactive

Results for C[C@@H]1CN([C@@H](C)CO)C(=O)c2cc(NC(=O)Cn3cnnn3)ccc2O[C@H]1CN(C)S(=O)(=O)c1ccccc1 ?
ERp5 block: inactive

What do the screens show for `C[C@@H]1CN([C@H](C)CO)C(=O)c2cccc(NC(=O)Nc3ccc4c(c3)OCO4)c2O[C@H]1CN(C)Cc1ccc(Oc2ccccc2)cc1`?
ERp5 block: 32

How did O=C(Nc1cccc(-c2nc3ccccc3[nH]2)c1)c1cccc(NC(=O)c2ccco2)c1 do in these assays?
PvdQ acylase: inactive; N-glyco inh: inactive; Vif imaging: 72.2; PDI inh: inactive

Results for COc1ccc(-c2sc3cc(OC)c(OC)cc3c2C#CC2(O)CCCCC2)cc1 ?
PvdQ acylase: inactive; N-glyco inh: inactive; Vif imaging: inactive; ERp5 block: inactive; PDI inh: inactive

What do the screens show for `Cc1nc(Sc2nnnn2C)c2c3c(sc2n1)CCC3`?
PvdQ acylase: inactive; N-glyco inh: inactive; Vif imaging: 97; PDI inh: inactive

What do the screens show for `CCC(=O)c1ccc(OCC(=O)Nc2nn3cnnc3s2)cc1`?
PvdQ acylase: inactive; N-glyco inh: inactive; Vif imaging: 68; PDI inh: inactive

Results for CCc1nc(Sc2nnnn2-c2ccccc2)c2c3c(sc2n1)CCCC3 ?
PvdQ acylase: inactive; N-glyco inh: inactive; Vif imaging: inactive; ERp5 block: inactive; PDI inh: inactive

What do the screens show for `CCOC(=O)C1CCN(C(=O)c2ccc(Cl)c(NC3=NC4CS(=O)(=O)CC4S3)c2)CC1` (stereo not drawn)?
PvdQ acylase: inactive; N-glyco inh: inactive; Vif imaging: inactive; ERp5 block: inactive

How did COc1ccc(NC(=O)Nc2ccc3c(c2)CC(=O)N([C@@H](C)CO)C[C@H](C)[C@@H](CN(C)C(=O)Nc2ccc(F)cc2)O3)cc1 do in these assays?
ERp5 block: inactive

What do the screens show for `O=C(O)c1c2c(nc3ccc(S(=O)(=O)N4CCC(C(=O)NCc5ccccc5)CC4)cc13)CCCC2`?
N-glyco inh: inactive; ERp5 block: inactive; PDI inh: inactive

How did O=C(c1ccc(Cl)c(S(=O)(=O)N2CCCCC2)c1)N1CCN(Cc2ccccc2)CC1 do in these assays?
PvdQ acylase: inactive; N-glyco inh: 29; Vif imaging: inactive; ERp5 block: inactive; PDI inh: inactive

What do the screens show for `Cc1noc(C)c1NC(=O)N(C)C[C@H]1Oc2c(NC(=O)C3CC3)cccc2C(=O)N([C@@H](C)CO)C[C@@H]1C`?
ERp5 block: inactive

Results for Cc1cc2[nH]c(=O)c(=O)[nH]c2cc1S(=O)(=O)N(C)C1CCCCC1 ?
PvdQ acylase: inactive; N-glyco inh: inactive; Vif imaging: inactive; ERp5 block: inactive

Results for CN(Cc1ccccc1)S(=O)(=O)c1ccc2[nH]cc(C(=O)NCC3CCCO3)c(=O)c2c1 (stereo not drawn) ?
PvdQ acylase: inactive; N-glyco inh: inactive; PDI inh: inactive

What do the screens show for `O=C(Nc1c2ccccc2nc2ccccc12)C(Cl)(Cl)Cl`?
PvdQ acylase: inactive; N-glyco inh: 93.0; Vif imaging: inactive; PDI inh: inactive

Results for Cc1ccc(Nc2cc(=O)[nH]c(=O)[nH]2)cc1C ?
PvdQ acylase: inactive; N-glyco inh: inactive; Vif imaging: 57; ERp5 block: inactive; PDI inh: inactive

Results for COc1ccccc1CNC(=O)C[C@@H]1C[C@H]2c3cc(NC(=O)Nc4ccc(C(F)(F)F)cc4)ccc3O[C@H]2[C@@H](CO)O1 ?
ERp5 block: inactive

What do the screens show for `O=c1c(OC2OC(CO)C(O)C(O)C2O)c(-c2ccc(O)c(O)c2)oc2cc(O)cc(O)c12` (stereo not drawn)?
PvdQ acylase: inactive; N-glyco inh: inactive; Vif imaging: inactive; ERp5 block: inactive; PDI inh: 53.8

Results for Cc1cc(OCC(C)C)ccc1/C(O)=C1/C(=O)C(=O)N(Cc2cccnc2)C1c1ccncc1 (stereo not drawn) ?
PvdQ acylase: inactive; N-glyco inh: inactive; Vif imaging: 54; PDI inh: inactive

How did Cc1ccc(C(=O)CCC(=O)NC2=NCCS2)cc1 do in these assays?
PvdQ acylase: inactive; N-glyco inh: inactive; Vif imaging: inactive; ERp5 block: inactive; PDI inh: inactive

Results for O=C(O)c1ccc(/C=C/C(=O)c2ccc3c(c2)OCCCO3)cc1 ?
PvdQ acylase: inactive; N-glyco inh: inactive; Vif imaging: inactive; ERp5 block: inactive; PDI inh: inactive

Results for O=C(NNC(=O)c1cc2ccccc2oc1=O)c1ccccc1 ?
PvdQ acylase: inactive; N-glyco inh: inactive; Vif imaging: 79; ERp5 block: inactive; PDI inh: inactive

Results for C[C@H]1CN([C@@H](C)CO)C(=O)CCCn2cc(nn2)CO[C@@H]1CN(C)Cc1cccc(C(F)(F)F)c1 ?
ERp5 block: 44.4
